Pol eta inh: blocks human DNA polymerase eta activity. 390,000 tested, 1.2% active. Potency, µM (titrated, usually from 114 µM), actives largely listed as inhibitors. AID 588591. Q9Y253. recombinant Pol eta, fluorescent DNA replication assay
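Pol eta (10 nM) was preincubated with compounds for 15 min at room temperature, after which fluorescent replication substrate (50 nM final) was added to start the reaction. Fluorescence was read kinetically at 0 and 10 min.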
Pol iota inh: inhibitors of human DNA polymerase iota. Q9UNA4. Pol iota fluorescent replication assay, 10 min. Potency, µM (series often up to 115 µM), most hits filed as inhibitors. 390,000 tested, 1% active. AID 588590
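Fluorescent replication assay read twice, at 0 min and 10 min after adding 50 nM (final) substrate. Enzyme (10 nM) and compounds were first incubated 15 min at room temperature; enzyme-free buffer wells were negative controls.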
Pol beta inh: blocks human DNA polymerase beta activity; 340,000 tested, 1.3% active; Pol beta primer extension/strand displacement, fluorescence kinetic; AID 485314; Potency, µM (series often up to 114 µM), most hits filed as inhibitors; P06746
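Human Pol beta at 10 nM; strand-displacement substrate 50 nM final. Compound exposure 15 min at room temperature before start, reaction 10 min at room temperature.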
POLK inh: inhibitors of human DNA polymerase kappa | AID 588579 | Q9UBT6 | purified Pol kappa, fluorescent DNA synthesis assay, 10 min | 400,000 tested, 0.53% active | Potency, µM (series often up to 107 µM), most hits filed as inhibitors
Target sequence (Q9UBT6 whole entry, looked up): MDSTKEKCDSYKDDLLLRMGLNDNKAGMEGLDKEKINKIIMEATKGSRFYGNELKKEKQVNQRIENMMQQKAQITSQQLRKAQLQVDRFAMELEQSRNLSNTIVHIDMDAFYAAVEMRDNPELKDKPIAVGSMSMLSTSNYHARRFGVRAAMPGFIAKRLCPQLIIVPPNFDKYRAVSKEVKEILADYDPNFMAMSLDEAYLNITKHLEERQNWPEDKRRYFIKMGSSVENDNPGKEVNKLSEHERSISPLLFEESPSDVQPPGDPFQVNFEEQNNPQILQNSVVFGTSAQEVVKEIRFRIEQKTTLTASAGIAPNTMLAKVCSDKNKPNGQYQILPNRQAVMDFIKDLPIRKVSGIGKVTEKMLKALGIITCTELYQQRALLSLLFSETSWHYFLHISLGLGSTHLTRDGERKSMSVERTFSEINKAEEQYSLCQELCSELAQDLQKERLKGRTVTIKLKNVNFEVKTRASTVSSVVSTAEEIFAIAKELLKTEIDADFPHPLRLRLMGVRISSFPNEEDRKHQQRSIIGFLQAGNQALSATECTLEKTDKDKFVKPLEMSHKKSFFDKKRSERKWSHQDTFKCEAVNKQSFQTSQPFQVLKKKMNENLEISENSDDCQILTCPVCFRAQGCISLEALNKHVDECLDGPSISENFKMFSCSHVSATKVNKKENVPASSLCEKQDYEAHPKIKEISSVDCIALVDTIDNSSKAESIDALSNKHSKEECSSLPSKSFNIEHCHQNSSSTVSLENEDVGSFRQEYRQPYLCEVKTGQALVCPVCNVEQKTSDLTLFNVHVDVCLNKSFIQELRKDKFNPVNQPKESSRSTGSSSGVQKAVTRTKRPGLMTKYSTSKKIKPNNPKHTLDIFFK
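Activity was followed as the change in fluorescence between reads at 0 and 10 min after starting the reaction with 50 nM substrate. Beforehand, 10 nM polymerase had been preincubated with compound for 15 min at room temperature.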
L3MBTL1 inh: blocks human L3MBTL1 | Q9Y468 | AlphaScreen L3MBTL1–H3K9me1 peptide binding | Potency, µM (doses to about 57.1 µM), hits mostly inhibitors | 230,000 tested, 0.66% active; further: nearly all actives have a fitted effect of over 60% in size
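AlphaScreen proximity signal between nickel-chelate acceptor and streptavidin donor beads (final 10 ug/mL) reports binding of 50 nM L3MBTL1 to 75 nM biotin-H3 K9me1 peptide; complex incubated with compounds 30 min at room temperature; cefsulodin titration as control.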
Hits are given with their value; [ ] = another dose, or the depositor's remark. This is a sample that favours compounds with a hit; in the whole collection about 2.4% have one here. The call rests on the fitted dose curve; in most records, active means well fitted curve in the direction sought with a large enough effect; inconclusive means small, poorly fitted or top-dose-only effect, or another doubt; inactive means no such curve, though single readings can be large; an effect the other way counts as inactive or inconclusive.

What do the screens show for `Nc1ccccc1N=Nc1ccccc1N`?
Pol eta inh: inactive; Pol iota inh: inactive; Pol beta inh: inactive; POLK inh: inactive; L3MBTL1 inh: 8.9µM

How did O=C(COc1cccc2cccnc12)N/N=C/c1ccccc1O do in these assays?
Pol eta inh: inactive; Pol iota inh: inactive; Pol beta inh: 32µM; POLK inh: inactive; L3MBTL1 inh: inactive

What do the screens show for `CCOc1cc(/C=C(\C#N)C(=O)Nc2cccc(C(=O)O)c2)cc(Br)c1OC(=O)c1ccc(OC)cc1`?
Pol eta inh: 79µM; Pol iota inh: inconclusive; Pol beta inh: 16µM; POLK inh: inconclusive

How did COC(=O)c1c(Oc2ccc(C(C)=O)cc2)nnc(-c2ccccc2)c1-c1ccccc1 do in these assays?
Pol eta inh: inactive; Pol iota inh: inactive; Pol beta inh: inactive; POLK inh: inactive

What do the screens show for `O=C(c1ccco1)N1CCN(C(=O)c2ccc(COc3ccc4c(c3)CCC4)o2)CC1`?
Pol eta inh: inconclusive; Pol iota inh: inconclusive; Pol beta inh: 89.1µM; POLK inh: inactive; L3MBTL1 inh: inactive

What do the screens show for `Cc1cc2nc(CO)[nH]c2cc1C`?
Pol eta inh: inactive; Pol iota inh: inactive; Pol beta inh: inactive; POLK inh: inactive

What do the screens show for `Cc1ccccc1Cn1ccc(NC(=O)c2cc3ncc(Br)cn3n2)n1`?
Pol eta inh: inactive; Pol iota inh: inactive; Pol beta inh: 20µM; POLK inh: inactive; L3MBTL1 inh: inactive

How did CO/N=C(/C(=O)NC1C(=O)N2C(C(=O)O)=C(COC(N)=O)CSC12)c1ccco1 (configuration not stated) do in these assays?
POLK inh: 35.5µM

Results for Cc1ccc(C(=O)OCC(=O)NC(C)c2ccccc2)s1 (configuration not stated) ?
Pol eta inh: inactive; Pol iota inh: inactive; POLK inh: inactive; L3MBTL1 inh: inactive

What do the screens show for `Cc1ccc(CSCCNC(=O)CN(c2cc(C)ccc2C)S(C)(=O)=O)cc1`?
Pol eta inh: inactive; Pol iota inh: inactive; Pol beta inh: inactive; POLK inh: inactive; L3MBTL1 inh: inactive

How did CCOc1ccc(OCCNC(=O)c2ccc3c(c2)nnn3CC)cc1 do in these assays?
Pol eta inh: inactive; Pol iota inh: inactive; POLK inh: inactive; L3MBTL1 inh: inactive

What do the screens show for `COc1ccc(CNC(=O)Cc2c(C)c3ccc(O)cc3oc2=O)cc1`?
Pol eta inh: inactive; Pol iota inh: inconclusive; Pol beta inh: inactive; POLK inh: inactive

Results for COc1ccc(/C=N/Nc2nncn2N)cc1Br ?
Pol eta inh: inactive; Pol iota inh: 8.9µM; Pol beta inh: inactive; POLK inh: inactive; L3MBTL1 inh: inconclusive

Results for Cc1nn(-c2ccccn2)c2c1-c1nc(N)sc1CC2 ?
Pol iota inh: 3.16µM; POLK inh: inactive

What do the screens show for `Cc1nnc(NC(=O)C2CCN(S(=O)(=O)c3cc([N+](=O)[O-])ccc3Cl)CC2)o1`?
Pol eta inh: inactive; Pol iota inh: inactive; POLK inh: inactive; L3MBTL1 inh: 25.1µM

How did CCCCC1=CC2=C(c3ccco3)C(=O)C(C)(OC(=O)c3ccc(OC)cc3)C(=O)C2=CN1CCOC (configuration not stated) do in these assays?
Pol eta inh: inactive; Pol iota inh: inactive; Pol beta inh: inactive; POLK inh: inactive

How did Cc1ccc(CN2CCOCCS2(=O)=O)cc1 do in these assays?
Pol iota inh: inactive; POLK inh: inactive

How did Cc1ccc(CN(C(=O)c2ccccc2F)c2ccccn2)o1 do in these assays?
Pol eta inh: inactive; Pol iota inh: 79.4µM; Pol beta inh: 56.2µM; POLK inh: inconclusive

How did O=C(O)/C=C/C(=O)c1c(-c2ccccc2)[nH]c2ccccc12 do in these assays?
Pol eta inh: inconclusive; Pol iota inh: 2.5µM; Pol beta inh: inactive; POLK inh: inactive; L3MBTL1 inh: inactive

Results for CCCCC1=CC2=C(c3ccco3)C(=O)C(C)(OC(=O)c3ccc(OC)cc3)C(=O)C2=CN1Cc1ccc2c(c1)OCO2 (configuration not stated) ?
Pol eta inh: inactive; Pol iota inh: inconclusive; Pol beta inh: 35µM; POLK inh: inactive

Results for N#CC1=C(N)C2=C(N3CCCCC3)CCCC2C1(C#N)C#N (configuration not stated) ?
Pol eta inh: inactive; Pol iota inh: inconclusive; Pol beta inh: inactive; POLK inh: 50µM

Results for CSc1ccc(/C=C2\C(=N)N3N=C(CC(=O)N4CCOCC4)SC3=NC2=O)cc1 ?
Pol eta inh: inactive; Pol iota inh: inconclusive; Pol beta inh: inactive; POLK inh: inconclusive

Results for CC1OC(CC(=O)O)CC2=C1C(=O)c1c(O)cccc1C2=O (configuration not stated) ?
Pol eta inh: 25.1µM; Pol iota inh: 3.16µM; POLK inh: inactive

What do the screens show for `CC(NS(=O)(=O)c1ccccc1)C(=O)NC1CCCC1` (configuration not stated)?
Pol eta inh: 79µM; Pol iota inh: inactive; Pol beta inh: inconclusive; POLK inh: inactive

What do the screens show for `CCOc1ccccc1-c1c2cc(O)c(=O)cc-2oc2cc(O)c(O)cc12`?
Pol eta inh: 28.2µM; Pol beta inh: 1.58µM; POLK inh: 14.1µM; L3MBTL1 inh: 1.26µM

Results for CC(=O)Oc1cc(-c2coc3cc(OC(C)=O)c(OC(C)=O)c(OC(C)=O)c3c2=O)cc(OC(C)=O)c1OC(C)=O ?
POLK inh: 0.355µM

Results for Cc1ccc(S(=O)(=O)c2c(C)cc(C)nc2Cl)c(C)c1 ?
Pol eta inh: inactive; Pol iota inh: inactive; Pol beta inh: inactive; POLK inh: inactive; L3MBTL1 inh: inactive

How did O=C1CN(S(=O)(=O)c2cc(C(=O)O)ccc2Cl)c2ccccc2N1 do in these assays?
Pol eta inh: 50µM; Pol iota inh: inconclusive; Pol beta inh: 50µM; POLK inh: inactive

What do the screens show for `CCCCCNC(=O)c1cc2c(=O)n3ccccc3nc2n1C`?
Pol eta inh: inactive; Pol iota inh: inactive; Pol beta inh: inactive; POLK inh: inactive

Results for Cc1csc(C(=O)O)c1-n1cccc1 ?
Pol eta inh: 18µM; Pol iota inh: inconclusive; Pol beta inh: 22µM; POLK inh: inactive; L3MBTL1 inh: inconclusive

What do the screens show for `COCCn1c(C)cc(O)c(C(c2ccc(Cl)cc2)N2CCCCC2)c1=O` (configuration not stated)?
Pol eta inh: inactive; Pol iota inh: inactive; Pol beta inh: inconclusive; POLK inh: inactive

Results for N#CCC(=O)Nc1ccc(C(=O)OCC(=O)NC2CCCc3ccccc32)cc1 (configuration not stated) ?
Pol eta inh: 40µM; Pol iota inh: inconclusive; POLK inh: inactive; L3MBTL1 inh: inactive

How did O=c1c2ccccc2nc(/C=C/c2ccc([N+](=O)[O-])cc2)n1CCCO do in these assays?
Pol eta inh: inactive; Pol iota inh: inactive; Pol beta inh: inactive; POLK inh: inactive; L3MBTL1 inh: inactive

From PubChem
